Test systems include NCI-H23 lung; NCI-H226 lung; NCI-H322M lung; HOP-62 NSCLC; NCI-H460 lung; HOP-92 NSCLC; NCI-H522 lung; A549/ATCC NSCLC; 786-0 renal; COLO 205 colon.
What all share (test): NCI-60 one-dose screen, 48 h (100 = growth as untreated, 0 = no growth, -100 = all killed)
Holding throughout (conditions): 10 µM unless noted

Molecules are shown by their SMILES. Compounds without any hit were thinned out: in the full panel of roughly 83,000, 20% have a hit.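 Values shown are percent growth following 48 h exposure of cells in 96-well plates to a single concentration of compound; below 10 was considered active.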 Unmarked numbers belong to inactive results. Active and inactive are the calls of the source.

Turning to `CC1Cc2c(Cl)ncnc2N(C)c2ccccc21` (stereo not given), the growth in the assay on NCI-H23 lung was 18.6%; in the assay with NCI-H226 lung, 1.16% (active); with NCI-H322M lung, 26.8%; in the assay on HOP-62 NSCLC, 22.8%; with NCI-H460 lung it was 21.2%; in the assay on HOP-92 NSCLC, 26%. The growth with NCI-H522 lung is 57.7%; in the assay with A549/ATCC NSCLC, 16.6%; in the assay with 786-0 renal, 4.7% (active); in the assay with COLO 205 colon, -81.1% (active).

`Cc1cc(SC#N)ncn1`: the growth with NCI-H23 lung was 103%; in the assay on NCI-H226 lung, 99%; in the assay on NCI-H322M lung, 103%; in the assay on HOP-62 NSCLC, 98.2%; in the assay on NCI-H460 lung it was 99.5%; with HOP-92 NSCLC, 106%. Moreover, the growth in the assay on NCI-H522 lung was 92.3%; in the assay with A549/ATCC NSCLC it was 93.5%; with 786-0 renal, 109%; in the assay with COLO 205 colon, 115%.

For `Nc1cccc2c1C(=O)c1cccc(NC(=O)c3ccccc3)c1C2=O`, the growth in the assay on NCI-H23 lung is 29.9%; in the assay on NCI-H226 lung, 52.2%; in the assay with NCI-H322M lung, -7.76% (active); with HOP-62 NSCLC it was 38.7%; in the assay on NCI-H460 lung it was 7.2% (active); in the assay with HOP-92 NSCLC, 53.2%. Further, the growth in the assay on NCI-H522 lung was -28.5% (active); in the assay on A549/ATCC NSCLC it was 28.6%; in the assay on 786-0 renal, 37.5%; in the assay with COLO 205 colon, -11.5% (active).

As to `Oc1c(CNCCNCc2cc(Cl)cc(Cc3ccccc3)c2O)cc(Cl)cc1Cc1ccccc1`, the growth with NCI-H23 lung was 17.4%; with NCI-H226 lung, 9.76% (active); in the assay with NCI-H322M lung, 23.4%; in the assay on HOP-62 NSCLC, 19.4%; in the assay on NCI-H460 lung, 8.13% (active); in the assay on HOP-92 NSCLC, 45.1%. Also, the growth is 43.7% in the assay on NCI-H522 lung, 13.9% in the assay on A549/ATCC NSCLC, -3.97% (active) in the assay on 786-0 renal and 8.84% (active) in the assay with COLO 205 colon.

Turning to `COc1c(C(C)=O)c(OCCCCOc2c(C(C)=O)c(OC)c3ccoc3c2OC)c(OC)c2occc12`, the growth is 68.8% with NCI-H23 lung; 65.4% in the assay on NCI-H226 lung; 85.2% in the assay on NCI-H322M lung; 117% in the assay with HOP-62 NSCLC; 80.1% in the assay with NCI-H460 lung; 57.3% with HOP-92 NSCLC. The growth in the assay on NCI-H522 lung was -7.73% (active); in the assay with A549/ATCC NSCLC, 64.7%; in the assay with 786-0 renal, 89%; in the assay on COLO 205 colon, 77%.

For `CC(C)c1ccc(C(=O)Nc2sc3c(c2C#N)CCC(=O)C3)cc1`, the growth is -5.74% (active) in the assay with NCI-H23 lung; 50.5% in the assay on NCI-H226 lung; 71.9% in the assay with NCI-H322M lung; 36.9% in the assay with HOP-62 NSCLC; 3.31% (active) in the assay on NCI-H460 lung; -52.2% (active) in the assay on HOP-92 NSCLC. In addition, the growth in the assay with NCI-H522 lung was -36.7% (active); in the assay on A549/ATCC NSCLC it was 15%; in the assay with 786-0 renal, 8.77% (active); with COLO 205 colon, -36.5% (active).

As to `CCOC(=O)c1sc2nc(-c3cc(OC)c(OC)c(OC)c3)nc(N3CCOCC3)c2c1C`, the growth in the assay with NCI-H23 lung was 27.6%; in the assay on NCI-H226 lung, 44.7%; with NCI-H322M lung it was 48.2%; in the assay with HOP-62 NSCLC, 77.1%; in the assay on NCI-H460 lung, 17.5%; in the assay on HOP-92 NSCLC, -15% (active). Also, the growth was 12.1% in the assay with NCI-H522 lung, 28.9% in the assay on A549/ATCC NSCLC, 51.8% in the assay on 786-0 renal and 26.5% in the assay on COLO 205 colon.

For the compound `O=C(Nc1ccc(F)cc1)c1ccccc1`, the growth with NCI-H23 lung was 108%; in the assay on NCI-H226 lung, 104%; with NCI-H322M lung it was 103%; with HOP-62 NSCLC, 109%; in the assay with NCI-H460 lung it was 105%; with HOP-92 NSCLC, 119%. The growth in the assay on NCI-H522 lung is 101%; with A549/ATCC NSCLC, 99.6%; in the assay with 786-0 renal, 100%; in the assay on COLO 205 colon it was 113%.

Consider `COc1ccc(-c2ccc(NNC(=O)c3ccc(F)cc3)nn2)cc1OC`, for which the growth was 83.7% in the assay with NCI-H23 lung; 70% in the assay with NCI-H226 lung; 72.2% in the assay on NCI-H322M lung; 57.6% in the assay with HOP-62 NSCLC; 93.2% in the assay with NCI-H460 lung; 8.49% (active) with HOP-92 NSCLC. Further, the growth in the assay with NCI-H522 lung is 72.8%; in the assay on A549/ATCC NSCLC, 72.4%; in the assay with 786-0 renal, 63.4%; in the assay with COLO 205 colon, 75.6%.

Regarding `CCCCCn1sc(=O)n(Cc2ccc(CNC(=O)OCc3ccc4cccc(O)c4n3)cc2)c1=O`, the growth was 25.1% with NCI-H23 lung; 21.9% in the assay on NCI-H226 lung; 41.8% with NCI-H322M lung; -0.186% (active) with HOP-62 NSCLC; 6.42% (active) with NCI-H460 lung; -52.5% (active) in the assay with HOP-92 NSCLC. Also, the growth was -49.1% (active) with NCI-H522 lung, 20.6% in the assay with A549/ATCC NSCLC, -71% (active) in the assay with 786-0 renal and -45.2% (active) in the assay on COLO 205 colon.

As for `Nc1ccc2c(c1)Cc1cc(NC(=O)C(F)(F)F)ccc1-2`, the growth in the assay with NCI-H23 lung is 95.9%; in the assay with NCI-H226 lung it was 93.6%; in the assay on NCI-H322M lung, 95.5%; with HOP-62 NSCLC, 105%; with NCI-H460 lung, 97.8%; in the assay on HOP-92 NSCLC, 101%. The growth in the assay with NCI-H522 lung is 90.3%; with A549/ATCC NSCLC, 93.6%; in the assay with 786-0 renal it was 108%; with COLO 205 colon, 109%.

`CCOC(=O)C(c1ccccc1)N1C(=O)c2ccccc2C1=O` (stereo not given): the growth with NCI-H23 lung was 87.2%; in the assay on NCI-H226 lung, 106%; in the assay with NCI-H322M lung, 96.2%; in the assay with HOP-62 NSCLC, 95.8%; in the assay on NCI-H460 lung, 100%; in the assay on HOP-92 NSCLC, 82%. Moreover, the growth was 96.8% with NCI-H522 lung, 97.6% in the assay on A549/ATCC NSCLC, 102% in the assay with 786-0 renal and 98.5% with COLO 205 colon.
